# Results as given in PMC12529666, “Dysregulation of AGO2-miRNA dynamics underlies the AGO2-associated Lessel–Kreienkamp syndrome”.
# Key:
# Assay in all cases: RNA Bind-n-Seq (nitrocellulose filter binding and sequencing); miR-122 guide loaded in AGO2; 60 min incubation; 30 mM Tris pH 8.0, 100 mM potassium acetate, 2 mM magnesium acetate, 0.5 mM TCEP, 0.005% NP-40, 0.01 mg/ml yeast tRNA; 3 nM AGO2-miR-122, 100 nM RNA library; 60; high values mean tight binding
# Details in all cases: protein: recombinant; tags: His6 (N-terminal, pFastBac HTA)
# AGO2 L192P = AGO2 L192P (Homo sapiens, UniProt Q9UKV8 1-859, L192P;S387D;S824A;S828D;S831D;S834A)
# AGO2 L192P, sequence (Q9UKV8 whole entry L192P/S387D/S824A/S828D/S831D/S834A): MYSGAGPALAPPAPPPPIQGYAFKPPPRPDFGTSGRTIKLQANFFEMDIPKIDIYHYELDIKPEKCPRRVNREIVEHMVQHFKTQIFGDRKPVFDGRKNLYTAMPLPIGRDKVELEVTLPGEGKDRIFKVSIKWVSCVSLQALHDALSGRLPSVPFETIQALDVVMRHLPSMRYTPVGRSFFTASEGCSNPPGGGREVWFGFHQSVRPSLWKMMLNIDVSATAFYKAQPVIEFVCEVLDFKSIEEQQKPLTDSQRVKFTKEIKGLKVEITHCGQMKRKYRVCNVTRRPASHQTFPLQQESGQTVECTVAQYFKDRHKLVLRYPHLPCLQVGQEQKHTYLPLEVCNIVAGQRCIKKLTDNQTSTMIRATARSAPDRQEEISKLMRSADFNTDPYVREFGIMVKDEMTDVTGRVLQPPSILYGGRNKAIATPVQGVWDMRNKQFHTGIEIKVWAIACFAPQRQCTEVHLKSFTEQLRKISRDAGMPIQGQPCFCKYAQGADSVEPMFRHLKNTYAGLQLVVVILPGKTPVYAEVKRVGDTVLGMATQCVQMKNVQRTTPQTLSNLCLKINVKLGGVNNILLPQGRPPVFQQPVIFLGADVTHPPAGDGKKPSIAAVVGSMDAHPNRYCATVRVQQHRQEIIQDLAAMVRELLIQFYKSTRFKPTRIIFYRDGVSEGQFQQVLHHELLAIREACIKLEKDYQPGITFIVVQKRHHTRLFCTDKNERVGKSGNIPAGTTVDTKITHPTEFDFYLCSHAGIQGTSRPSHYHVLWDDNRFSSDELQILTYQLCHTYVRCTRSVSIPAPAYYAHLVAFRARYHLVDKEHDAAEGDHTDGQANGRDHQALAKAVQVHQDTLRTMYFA
# Outline: (§1)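 His-tagged AGO2 was expressed in Sf9 insect cells by baculovirus, loaded with a synthetic guide RNA, and purified by Ni-NTA and a biotinylated capture oligo. Bound RNA was extracted, reverse-transcribed, barcode-amplified and Illumina-sequenced. Fold enrichment is each sequence's read fraction divided by its input-library read fraction.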
# AGO2 A367P = AGO2 A367P (Homo sapiens, UniProt Q9UKV8 1-859, A367P;S387D;S824A;S828D;S831D;S834A)
# AGO2 A367P, sequence (Q9UKV8 whole entry A367P/S387D/S824A/S828D/S831D/S834A): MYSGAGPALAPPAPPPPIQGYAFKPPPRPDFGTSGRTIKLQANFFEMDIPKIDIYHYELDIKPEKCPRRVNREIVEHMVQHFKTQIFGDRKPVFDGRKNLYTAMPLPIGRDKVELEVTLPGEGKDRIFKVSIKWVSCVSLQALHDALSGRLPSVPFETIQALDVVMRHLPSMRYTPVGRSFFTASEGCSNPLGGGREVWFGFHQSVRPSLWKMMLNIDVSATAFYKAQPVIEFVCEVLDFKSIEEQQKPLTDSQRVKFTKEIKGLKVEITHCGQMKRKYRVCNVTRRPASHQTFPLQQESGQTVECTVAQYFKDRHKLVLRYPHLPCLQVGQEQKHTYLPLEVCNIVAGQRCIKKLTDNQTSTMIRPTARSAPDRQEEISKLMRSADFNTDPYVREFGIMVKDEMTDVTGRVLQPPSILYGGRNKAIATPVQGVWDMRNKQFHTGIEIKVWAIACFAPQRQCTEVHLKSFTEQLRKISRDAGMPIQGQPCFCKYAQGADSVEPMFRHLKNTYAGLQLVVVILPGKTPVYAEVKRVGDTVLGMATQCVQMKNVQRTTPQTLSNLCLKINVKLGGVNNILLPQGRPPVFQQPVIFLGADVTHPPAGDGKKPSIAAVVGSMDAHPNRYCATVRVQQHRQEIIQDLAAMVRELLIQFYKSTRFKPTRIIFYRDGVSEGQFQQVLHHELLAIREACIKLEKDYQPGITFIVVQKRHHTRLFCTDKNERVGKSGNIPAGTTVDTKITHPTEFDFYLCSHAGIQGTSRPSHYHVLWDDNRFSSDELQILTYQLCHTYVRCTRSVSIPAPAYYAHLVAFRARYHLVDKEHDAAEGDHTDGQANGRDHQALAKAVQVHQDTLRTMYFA
# Outline: as §1
# AGO2 T357M = AGO2 T357M (Homo sapiens, UniProt Q9UKV8 1-859, T357M;S387D;S824A;S828D;S831D;S834A)
# AGO2 T357M, sequence (Q9UKV8 whole entry T357M/S387D/S824A/S828D/S831D/S834A): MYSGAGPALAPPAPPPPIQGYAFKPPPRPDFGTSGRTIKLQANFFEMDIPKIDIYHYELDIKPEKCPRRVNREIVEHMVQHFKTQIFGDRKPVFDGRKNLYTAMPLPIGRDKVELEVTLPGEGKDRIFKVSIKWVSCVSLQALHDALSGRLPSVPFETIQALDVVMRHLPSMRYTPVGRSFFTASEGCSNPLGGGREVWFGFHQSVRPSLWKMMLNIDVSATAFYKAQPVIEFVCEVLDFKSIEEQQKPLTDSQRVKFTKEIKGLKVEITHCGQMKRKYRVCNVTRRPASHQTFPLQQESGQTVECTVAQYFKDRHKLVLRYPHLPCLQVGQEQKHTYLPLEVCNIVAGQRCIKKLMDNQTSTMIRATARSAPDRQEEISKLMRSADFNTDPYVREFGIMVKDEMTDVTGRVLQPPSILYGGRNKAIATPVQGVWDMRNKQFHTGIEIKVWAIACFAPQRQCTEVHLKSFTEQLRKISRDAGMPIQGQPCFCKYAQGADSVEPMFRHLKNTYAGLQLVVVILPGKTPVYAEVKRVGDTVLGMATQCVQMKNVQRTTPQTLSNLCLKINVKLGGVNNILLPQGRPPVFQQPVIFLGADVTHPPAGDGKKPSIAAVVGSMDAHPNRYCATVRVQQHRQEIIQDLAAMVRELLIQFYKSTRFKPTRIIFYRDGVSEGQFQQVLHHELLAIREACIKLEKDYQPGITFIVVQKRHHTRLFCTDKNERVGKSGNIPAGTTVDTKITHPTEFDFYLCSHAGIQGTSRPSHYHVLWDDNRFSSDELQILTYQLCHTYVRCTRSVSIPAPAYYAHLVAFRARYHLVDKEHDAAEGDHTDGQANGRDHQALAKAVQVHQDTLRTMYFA
# Outline: as §1
binder,measurement,setting,value
"ATACTCTG (ssRNA, constant regions annealed to DNA blockers; guide miR-122 5' phosphate) RNA 1: GAGUUCUACAGUCCGACGAUCCCAACAUACUCUGCACCUGGAAUUCUCGGGUGCCAA RNA 2: UGGAGUGUGACAAUGGUGUUUG DNA 1: GATCGTCGGACTGTAGAACTC DNA 2: TTGGCACCCGAGAATTCCA",binding signal,AGO2 L192P,0.349 fold enrichment over input
same,binding signal,AGO2 A367P,0.134 fold enrichment over input
same,binding signal,AGO2 T357M,0.504 fold enrichment over input
"ATATCTCG (ssRNA, constant regions annealed to DNA blockers; guide miR-122 5' phosphate) RNA 1: GAGUUCUACAGUCCGACGAUCCCAACAUAUCUCGCACCUGGAAUUCUCGGGUGCCAA RNA 2: UGGAGUGUGACAAUGGUGUUUG DNA 1: GATCGTCGGACTGTAGAACTC DNA 2: TTGGCACCCGAGAATTCCA",binding signal,AGO2 L192P,0.351 fold enrichment over input
same,binding signal,AGO2 A367P,0.124 fold enrichment over input
same,binding signal,AGO2 T357M,0.398 fold enrichment over input
"ACATTTCG (ssRNA, constant regions annealed to DNA blockers; guide miR-122 5' phosphate) RNA 1: GAGUUCUACAGUCCGACGAUCCCAACACAUUUCGCACCUGGAAUUCUCGGGUGCCAA RNA 2: UGGAGUGUGACAAUGGUGUUUG DNA 1: GATCGTCGGACTGTAGAACTC DNA 2: TTGGCACCCGAGAATTCCA",binding signal,AGO2 L192P,0.421 fold enrichment over input
same,binding signal,AGO2 A367P,0.151 fold enrichment over input
same,binding signal,AGO2 T357M,0.514 fold enrichment over input
"GTACTTCG (ssRNA, constant regions annealed to DNA blockers; guide miR-122 5' phosphate) RNA 1: GAGUUCUACAGUCCGACGAUCCCAACGUACUUCGCACCUGGAAUUCUCGGGUGCCAA RNA 2: UGGAGUGUGACAAUGGUGUUUG DNA 1: GATCGTCGGACTGTAGAACTC DNA 2: TTGGCACCCGAGAATTCCA",binding signal,AGO2 L192P,0.351 fold enrichment over input
same,binding signal,AGO2 A367P,0.13 fold enrichment over input
same,binding signal,AGO2 T357M,0.538 fold enrichment over input
"GTACCCCG (ssRNA, constant regions annealed to DNA blockers; guide miR-122 5' phosphate) RNA 1: GAGUUCUACAGUCCGACGAUCCCAACGUACCCCGCACCUGGAAUUCUCGGGUGCCAA RNA 2: UGGAGUGUGACAAUGGUGUUUG DNA 1: GATCGTCGGACTGTAGAACTC DNA 2: TTGGCACCCGAGAATTCCA",binding signal,AGO2 L192P,0.358 fold enrichment over input
same,binding signal,AGO2 A367P,0.123 fold enrichment over input
same,binding signal,AGO2 T357M,0.475 fold enrichment over input
"GCACCTTG (ssRNA, constant regions annealed to DNA blockers; guide miR-122 5' phosphate) RNA 1: GAGUUCUACAGUCCGACGAUCCCAACGCACCUUGCACCUGGAAUUCUCGGGUGCCAA RNA 2: UGGAGUGUGACAAUGGUGUUUG DNA 1: GATCGTCGGACTGTAGAACTC DNA 2: TTGGCACCCGAGAATTCCA",binding signal,AGO2 L192P,0.387 fold enrichment over input
same,binding signal,AGO2 A367P,0.154 fold enrichment over input
same,binding signal,AGO2 T357M,0.503 fold enrichment over input
"ACGTTCCG (ssRNA, constant regions annealed to DNA blockers; guide miR-122 5' phosphate) RNA 1: GAGUUCUACAGUCCGACGAUCCCAACACGUUCCGCACCUGGAAUUCUCGGGUGCCAA RNA 2: UGGAGUGUGACAAUGGUGUUUG DNA 1: GATCGTCGGACTGTAGAACTC DNA 2: TTGGCACCCGAGAATTCCA",binding signal,AGO2 L192P,0.361 fold enrichment over input
same,binding signal,AGO2 A367P,0.128 fold enrichment over input
same,binding signal,AGO2 T357M,0.44 fold enrichment over input
"ATACTTCG (ssRNA, constant regions annealed to DNA blockers; guide miR-122 5' phosphate) RNA 1: GAGUUCUACAGUCCGACGAUCCCAACAUACUUCGCACCUGGAAUUCUCGGGUGCCAA RNA 2: UGGAGUGUGACAAUGGUGUUUG DNA 1: GATCGTCGGACTGTAGAACTC DNA 2: TTGGCACCCGAGAATTCCA",binding signal,AGO2 L192P,0.406 fold enrichment over input
same,binding signal,AGO2 A367P,0.138 fold enrichment over input
same,binding signal,AGO2 T357M,0.509 fold enrichment over input
"ACATTTTG (ssRNA, constant regions annealed to DNA blockers; guide miR-122 5' phosphate) RNA 1: GAGUUCUACAGUCCGACGAUCCCAACACAUUUUGCACCUGGAAUUCUCGGGUGCCAA RNA 2: UGGAGUGUGACAAUGGUGUUUG DNA 1: GATCGTCGGACTGTAGAACTC DNA 2: TTGGCACCCGAGAATTCCA",binding signal,AGO2 L192P,0.41 fold enrichment over input
same,binding signal,AGO2 A367P,0.143 fold enrichment over input
same,binding signal,AGO2 T357M,0.537 fold enrichment over input
"ATATCCTA (ssRNA, constant regions annealed to DNA blockers; guide miR-122 5' phosphate) RNA 1: GAGUUCUACAGUCCGACGAUCCCAACAUAUCCUACACCUGGAAUUCUCGGGUGCCAA RNA 2: UGGAGUGUGACAAUGGUGUUUG DNA 1: GATCGTCGGACTGTAGAACTC DNA 2: TTGGCACCCGAGAATTCCA",binding signal,AGO2 L192P,0.467 fold enrichment over input
same,binding signal,AGO2 A367P,0.17 fold enrichment over input
same,binding signal,AGO2 T357M,0.569 fold enrichment over input
"ATACCTCG (ssRNA, constant regions annealed to DNA blockers; guide miR-122 5' phosphate) RNA 1: GAGUUCUACAGUCCGACGAUCCCAACAUACCUCGCACCUGGAAUUCUCGGGUGCCAA RNA 2: UGGAGUGUGACAAUGGUGUUUG DNA 1: GATCGTCGGACTGTAGAACTC DNA 2: TTGGCACCCGAGAATTCCA",binding signal,AGO2 L192P,0.339 fold enrichment over input
same,binding signal,AGO2 A367P,0.127 fold enrichment over input
same,binding signal,AGO2 T357M,0.409 fold enrichment over input
"ATGTCCCG (ssRNA, constant regions annealed to DNA blockers; guide miR-122 5' phosphate) RNA 1: GAGUUCUACAGUCCGACGAUCCCAACAUGUCCCGCACCUGGAAUUCUCGGGUGCCAA RNA 2: UGGAGUGUGACAAUGGUGUUUG DNA 1: GATCGTCGGACTGTAGAACTC DNA 2: TTGGCACCCGAGAATTCCA",binding signal,AGO2 L192P,0.319 fold enrichment over input
same,binding signal,AGO2 A367P,0.125 fold enrichment over input
same,binding signal,AGO2 T357M,0.416 fold enrichment over input
"GTACTCTG (ssRNA, constant regions annealed to DNA blockers; guide miR-122 5' phosphate) RNA 1: GAGUUCUACAGUCCGACGAUCCCAACGUACUCUGCACCUGGAAUUCUCGGGUGCCAA RNA 2: UGGAGUGUGACAAUGGUGUUUG DNA 1: GATCGTCGGACTGTAGAACTC DNA 2: TTGGCACCCGAGAATTCCA",binding signal,AGO2 L192P,0.332 fold enrichment over input
same,binding signal,AGO2 A367P,0.134 fold enrichment over input
same,binding signal,AGO2 T357M,0.423 fold enrichment over input
